Experimental findings from PubChem BioAssay (Tox21) are described below.

SMILES strings stand for the structures. Where “and” joins values, the source holds several entries; their conditions need not be identical. Equal values may be shown once. Inconclusive results are not listed. Unmarked numbers belong to inactive results. Calls of active or inactive are those of the source. The call rests on the fitted dose curve; in most records, active means well fitted cell-killing curve with a large enough effect in the repeat runs; inconclusive means weak or mixed curves, or effect the other way; inactive means flat fitted curve, though single readings scatter.

Assay [1] can be described thus: cAMP Responsive Elements (CRE) small molecule antagonists, cell-based qHTS assay: qHTS cell viability counter screen (AID 2060913). Further: nearly all actives have a fitted effect of over 40% in size. The procedure, abridged:
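CRE-bla HEK293T cells (2,000/well, 18 h) given compound plus NKH477 0.25 uM final for 3 h at 37C; viability counter-screen by CellTiter-Glo luminescence in same wells after 30 min.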
(In general: Quantitative high-throughput screening tests each substance at several concentrations.)

Assay [2] can be described thus: cAMP Responsive Elements (CRE) small molecule agonists, cell-based qHTS assay: qHTS cell viability counter screen (AID 2060914). Further: nearly all actives have a fitted effect of over 50% in size. The essentials: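 HEK 293T CRE-bla; DMEM + 10% dialyzed FBS, 25 mM HEPES; 18 h pre-incubation; compound 3 h, 37 °C/5% CO2; CellTiter-Glo added after reporter read; luminescence after 30 min RT.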
On the % scale 0 is the no-effect control and ±100 the full control effect; potency means the concentration at half of the fitted maximal effect.

`CN1C(C)(C)CCCC1(C)C`: the Potency entry in assay [1] and in assay [2] was “inactive” in each case.

With `Oc1ccc(O)c2c(O)cccc12`, the Potency entry in assay [1] and in assay [2] was “inactive” in each case.

Regarding `CC(C)C(=O)OCc1ccccc1`, the Potency entry in assay [1] and in assay [2] was “inactive” throughout.

For `Cc1cc(OCCOCC[N+](C)(C)Cc2ccccc2)ccc1C(C)(C)CC(C)(C)C`, the Potency was 54.2 µM (active) and 29.8 µM (active) in assay [1]; 60.8 µM (active) and 26.6 µM (active) in assay [2].

As for `C[C@]12CCC(=O)C=C1C=C[C@@H]1[C@@H]2CC[C@@]2(C)[C@H]1CC[C@@]21CCC(=O)O1`, the Potency entry in assay [1] and in assay [2] was “inactive” in each case.

In the case of `O=C1OC2(c3ccc(O)cc3Oc3cc(O)ccc32)c2ccccc21`, the Potency entry in assay [1] and in assay [2] was “inactive” in each case.

With `CCCOC(=O)CC`, the Potency entry in assay [1] and in assay [2] was “inactive” each time.

Regarding `Cc1ccc(C2OC[C@@H]3OC(c4ccc(C)cc4)O[C@H]([C@H](O)CO)[C@@H]3O2)cc1` (stereo not given in full), the Potency entry in assay [1] and in assay [2] was “inactive” each time.

Take `O=[N+]([O-])c1ccc(O)c2ncccc12`: the Potency result in assay [1] and in assay [2] was “inactive” in each case.

Take `Clc1ccc2n[nH]nc2c1`: the Potency result in assay [1] and in assay [2] was “inactive” in each case.

With `CC(=O)OCCC1CCCCC1`, the Potency entry in assay [1] and in assay [2] was “inactive” in each case.

As for `CN(C)CCn1nnnc1SCC1=C(C(=O)O)N2C(=O)[C@@H](NC(=O)Cc3csc(N)n3)[C@H]2SC1`, the Potency entry in assay [1] and in assay [2] was “inactive” throughout.

Consider `Cc1ccc2c(c1)OCC(=O)CO2`, for which the Potency result in assay [1] and in assay [2] was “inactive” throughout.

For `CN/C(=C\[N+](=O)[O-])NCCSCc1csc(CN(C)C)n1`, the Potency result in assay [1] and in assay [2] was “inactive” in each case.

On to `NC(=S)NC(N)=S`, for which the Potency entry in assay [1] and in assay [2] was “inactive” throughout.

Regarding `CCCCC[C@H](O)/C=C/[C@H]1[C@H](O)CC(=O)[C@@H]1C/C=C\CCCC(=O)O`, the Potency result in assay [1] and in assay [2] was “inactive” each time.

As to `C=CC(=O)OCC[N+](C)(C)C`, the Potency result in assay [1] and in assay [2] was “inactive” in each case.

With `CC(C)Nc1cccnc1N1CCN(C(=O)c2cc3cc(NS(C)(=O)=O)ccc3[nH]2)CC1`, the Potency result in assay [1] and in assay [2] was “inactive” each time.

For `CNNCc1ccc(C(=O)NC(C)C)cc1`, the Potency result in assay [1] and in assay [2] was “inactive” each time.

In the case of `CCCCCCC(C)(C)C(=O)O`, the Potency entry in assay [1] and in assay [2] was “inactive” in each case.

`CC(=O)OCC(=O)[C@@]1(O)CC[C@H]2[C@@H]3CCC4=CC(=O)CC[C@]4(C)[C@H]3C(=O)C[C@@]21C`: the Potency entry in assay [1] and in assay [2] was “inactive” each time.

With `O=C1CCC(C2CCCCC2)CC1`, the Potency entry in assay [1] and in assay [2] was “inactive” in each case.

For `CCCCCCCCCCOC(=O)c1ccccc1C(=O)OCCCCCCCC`, the Potency result in assay [1] and in assay [2] was “inactive” throughout.

As for `COC(=O)C1=C(C)NC(C)=C(C(=O)OC(C)(C)CN(C)CCC(c2ccccc2)c2ccccc2)C1c1cccc([N+](=O)[O-])c1` (stereo not given), the Potency entry in assay [1] and in assay [2] was “inactive” each time.

In the case of `CCOC(=O)/C=C\C(=O)OCC`, the Potency entry in assay [1] and in assay [2] was “inactive” in each case.

With `O=C(C1CCCCC1)N1CC(=O)N2CCc3ccccc3C2C1` (stereo not given), the Potency entry in assay [1] and in assay [2] was “inactive” each time.

Take `CCCCCCCC(=O)N(C)C`: the Potency entry in assay [1] and in assay [2] was “inactive” throughout.

Consider `CCCCC(CC)CO` (stereo not given), for which the Potency result in assay [1] and in assay [2] was “inactive” throughout.

As for `CCN(CC)C(=O)/C(C#N)=C/c1cc(O)c(O)c([N+](=O)[O-])c1`, the Potency result in assay [1] and in assay [2] was “inactive” each time.

Consider `CC(C)=CCC/C(C)=C/C=O`, for which the Potency result in assay [1] and in assay [2] was “inactive” in each case.

As for `CC(C)(O)c1coc(S(=O)(=O)NC(=O)Nc2c3c(cc4c2CCC4)CCC3)c1`, the Potency entry in assay [1] and in assay [2] was “inactive” each time.

For the compound `CCc1ccc(C(c2ccc(CC)cc2)C(Cl)Cl)cc1`, the Potency result in assay [1] and in assay [2] was “inactive” each time.

For `C[C@@H]1C[C@H]2O[C@@]3(O[C@@H]2C(C)(C)O)[C@H](O)[C@@]2(C)[C@@H]4CC[C@H]5C(C)(C)[C@@H](O[C@@H]6OC[C@@H](O)[C@H](O)[C@H]6O)CC[C@@]56C[C@@]46CC[C@]2(C)[C@@H]13`, the Potency entry in assay [1] and in assay [2] was “inactive” in each case.

Take `CCCCOCCOCCOC(C)=O`: the Potency result in assay [1] and in assay [2] was “inactive” each time.

For the compound `CNCCCN1c2ccccc2CCc2ccccc21`, the Potency result in assay [1] and in assay [2] was “inactive” in each case.

On to `C[C@@H]1C[C@H]2[C@@H]3CCC4=CC(=O)C=C[C@]4(C)[C@@]3(F)[C@@H](O)C[C@]2(C)[C@@]1(O)C(=O)COP(=O)(O)O`, for which the Potency entry in assay [1] and in assay [2] was “inactive” throughout.

Regarding `O=C1OC(=O)c2c(Br)c(Br)c(Br)c(Br)c21`, the Potency entry in assay [1] and in assay [2] was “inactive” each time.

In the case of `O=S(=O)(c1ccc(OCc2ccccc2)cc1)c1ccccc1O`, the Potency entry in assay [1] and in assay [2] was “inactive” throughout.

As to `Nc1nc2ncc(CNc3ccc(C(=O)N[C@@H](CCC(=O)O)C(=O)O)cc3)nc2c(=O)[nH]1`, the Potency entry in assay [1] and in assay [2] was “inactive” throughout.

As to `O=c1[nH]c(=O)c2[nH]c(=O)[nH]c2[nH]1`, the viability change, negative = cytotoxic in assay [1] is -5.49% [at 8.39 µM]. In addition, the activity change, negative = cytotoxicity in assay [2] is 8.03% [at 8.39 µM].

As to `CCOC(=O)C(=O)CCc1ccccc1`, the Potency result in assay [1] and in assay [2] was “inactive” each time.

As for `C[C@H]1[C@H](NC(=O)/C(=N/OC(C)(C)C(=O)O)c2csc(N)n2)C(=O)N1S(=O)(=O)O` (stereo in doubt), the Potency result in assay [1] and in assay [2] was “inactive” in each case.

As for `O=c1oc2cc(O)ccc2c2oc3cc(O)ccc3c12`, the Potency entry in assay [1] and in assay [2] was “inactive” in each case.

Regarding `CCCCS(=O)(=O)N[C@@H](Cc1ccc(OCCCCC2CCNCC2)cc1)C(=O)O`, the Potency entry in assay [1] and in assay [2] was “inactive” each time.

On to `COc1ccc(C(=O)c2ccc(C)cc2)c(O)c1`, for which the Potency entry in assay [1] and in assay [2] was “inactive” in each case.

On to `CCCCCCCC/C=C\CCCCCCCC(=O)N(C)CC(=O)O`, for which the Potency entry in assay [1] and in assay [2] was “inactive” in each case.

For the compound `O=S(=O)(O)CC(O)CCl` (stereo not given), the Potency entry in assay [1] and in assay [2] was “inactive” in each case.

In the case of `CC1=C(/C=C/C(C)=C/C=C/C(C)=C/C(=O)Nc2ccc(O)cc2)C(C)(C)CCC1`, the Potency result in assay [1] and in assay [2] was “inactive” throughout.

Take `Nc1nc(N)c(-c2ccccc2)s1`: the Potency entry in assay [1] and in assay [2] was “inactive” each time.

For `CCC(C=O)CC`, the Potency result in assay [1] and in assay [2] was “inactive” in each case.
